NOD2-RIPK2 inh: inhibitors of human NOD2-RIPK2 interaction | O43353 | CHO BLA complementation NOD2-RIPK2, CCF4 ratio | inhibition, % at 4.98 µM | 360,000 tested, 0.38% active; in the data active = inhibition above about 21%
Myeloid diff MLP: myeloid differentiation induction; ER-HoxA9 myeloid progenitors, lysozyme-GFP differentiation, flow cytometry; calls only at 10 µM; 360,000 tested, 1% active; AID 624256;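 active = normalized GFP-positive differentiation at or above the plate's own cutoff, the solvent-only control mean plus 3 SD; inconclusive = no clear call, values can overlap the other calls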;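 note: cells exposed to compound for four days before flow analysis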
TLR9-MyD88 inh: inhibitors of human TLR9-MyD88 binding; Q9NR96+Q99836; CHO BLA complementation TLR9-MyD88, CCF4 FRET ratio; inhibition, % at 4.98 µM; 340,000 tested, 0.21% active; AID 504734;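 active = inhibition above the mean over all tested compounds plus 3 SD, cut at about 21% in these data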
TLR4-MyD88 BLA: inhibitors of human TLR4-MyD88 binding; HeLa CL3-4 TLR4/MyD88 BLA complementation, FRET ratio; 200,000 tested, 0.18% active; O00206+Q99836; inhibition, % at 8.4 µM; AID 861; in the data active = inhibition above about 25%
ABCB6 inh 2: blocks the human ABCB6 transporter; Q9NP58; K562-ABCB6 porphyrin accumulation, flow cytometry, 1 h; hits give low values; fluorescence ratio to DMSO, % at 10 µM; 360,000 tested, 0.19% active; AID 602162;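 active = fluorescence ratio to DMSO below 75%, the collection mean minus 3 SD; inconclusive = too few cells collected in the well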;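 note: signal is porphyrin accumulated inside mitochondria; lower ratio means ABCB6 inhibition with less porphyrin fluorescence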
Target sequence (Q9NP58 whole entry, looked up): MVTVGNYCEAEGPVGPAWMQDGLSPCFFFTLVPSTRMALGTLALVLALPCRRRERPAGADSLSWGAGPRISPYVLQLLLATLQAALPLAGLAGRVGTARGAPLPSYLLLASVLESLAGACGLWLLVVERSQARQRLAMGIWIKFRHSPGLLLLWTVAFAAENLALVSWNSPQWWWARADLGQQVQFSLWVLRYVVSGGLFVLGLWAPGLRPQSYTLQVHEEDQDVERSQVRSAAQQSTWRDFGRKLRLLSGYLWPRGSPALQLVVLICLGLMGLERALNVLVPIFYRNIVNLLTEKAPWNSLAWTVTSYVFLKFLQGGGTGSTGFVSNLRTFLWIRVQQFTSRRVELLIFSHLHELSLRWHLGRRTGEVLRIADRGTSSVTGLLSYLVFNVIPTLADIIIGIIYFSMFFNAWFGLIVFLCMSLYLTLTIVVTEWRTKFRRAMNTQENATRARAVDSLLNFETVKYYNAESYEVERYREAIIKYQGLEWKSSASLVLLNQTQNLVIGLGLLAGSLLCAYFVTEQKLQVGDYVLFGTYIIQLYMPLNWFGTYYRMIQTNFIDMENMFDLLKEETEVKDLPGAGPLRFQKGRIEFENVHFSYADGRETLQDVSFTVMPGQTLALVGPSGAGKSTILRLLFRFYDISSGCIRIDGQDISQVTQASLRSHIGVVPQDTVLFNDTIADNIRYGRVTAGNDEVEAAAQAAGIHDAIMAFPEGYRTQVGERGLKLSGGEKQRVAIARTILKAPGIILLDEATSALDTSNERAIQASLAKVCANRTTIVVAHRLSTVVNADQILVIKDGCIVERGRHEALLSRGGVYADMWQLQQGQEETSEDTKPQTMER
Each line names hits and unclear results; the compound was inactive in the other large screens. Compounds with a hit are over-represented: about 1.7% of the library has one in this group of screens.

O=C(COC(=O)c1ccccc1NCCO)NCc1cccs1	none (no result: TLR4-MyD88 BLA)
COc1cc(/C=N/NC(=O)c2ccc(O)cc2)ccc1Oc1ccc([N+](=O)[O-])cn1	none
CC(C)CCn1nnnc1CN1CCN(C(c2ccccc2)c2ccccc2)CC1	Myeloid diff MLP active
CCOc1ccccc1C(=O)N(Cc1ccccc1)Cc1cc2cc3c(cc2[nH]c1=O)OCCO3	Myeloid diff MLP active
CCOC(=O)Cc1cc(=O)[nH]n(-c2ccccc2)c1=O	none (no result: TLR4-MyD88 BLA)
CN(C)CCOC(c1ccccc1)c1ccccc1	none
Cc1ccc(Cn2cnc3c(cnn3C(C)(C)C)c2=O)cc1	none
Cc1c(C(=O)NCc2ccc3c(c2)OCCO3)sc(=O)n1Cc1ccccc1C(F)(F)F	Myeloid diff MLP active (no result: TLR9-MyD88 inh, TLR4-MyD88 BLA)
O=C(Nc1ccc(F)cc1)N1CCN(C(=O)C2CCCO2)CC1 (centres undefined)	none (no result: TLR4-MyD88 BLA)
CC(NC(=O)CN1C(=O)NC2(CCCC2)C1=O)c1ccc2ccccc2c1 (centres undefined)	none (no result: TLR4-MyD88 BLA)
COc1ccc(Cl)cc1NC(=O)CSc1nc(NS(=O)(=O)c2ccc(C)cc2)cc(=O)[nH]1	Myeloid diff MLP active (no result: TLR4-MyD88 BLA)
CC(C)n1nnnc1SCC(=O)N1CCN(Cc2ccc3c(c2)OCCO3)CC1	none (no result: TLR4-MyD88 BLA)
CN1C(=O)C(C)(C)c2cc(S(=O)(=O)N3CCN(c4cccc(Cl)c4)CC3)ccc21	Myeloid diff MLP active (no result: TLR4-MyD88 BLA)
Cn1c(=O)c(C(=O)c2ccccc2)nc2ccccc21	none
COc1ccc(C(=O)NC(C)c2ccccc2)cc1Br (centres undefined)	Myeloid diff MLP active
N#CCN(C(=O)CSc1nnc(C2CC2)n1C1CC1)c1ccccc1	none (no result: TLR4-MyD88 BLA)
C[C@H]1CN([C@@H](C)CO)C(=O)c2cc(Br)cnc2O[C@@H]1CN(C)C(=O)NC1CCCCC1	none (no result: TLR4-MyD88 BLA)
CC(=O)Nc1ccccc1C(=O)C(=O)Nc1ccc(C(=O)NCC2CCCO2)cc1 (centres undefined)	Myeloid diff MLP active
CC1(Cc2ccc(OC(F)(F)F)cc2)C(=O)Nc2c(Cl)ccc(Cl)c21 (centres undefined)	none (no result: TLR9-MyD88 inh, TLR4-MyD88 BLA)
CC1(C)Cc2c(sc(NC(=O)c3ccc(C(=O)c4ccccc4)cc3)c2C(N)=O)C(C)(C)N1	Myeloid diff MLP active (no result: TLR4-MyD88 BLA)
Cc1ncc([N+](=O)[O-])n1CC(=O)Nc1ccc(F)cc1	none (no result: TLR4-MyD88 BLA)
O=C(c1ccccc1Cl)N(Cc1ccc(Cl)c(Cl)c1)N1C(=O)CCCC1=O	none
COc1ccc(S(=O)(=O)N(C)C[C@H]2Oc3ccc(NS(=O)(=O)c4cccs4)cc3C(=O)N([C@H](C)CO)C[C@@H]2C)cc1	Myeloid diff MLP active (no result: TLR4-MyD88 BLA)
COCCn1c(C)cc(C(=O)COC(=O)C23CC4CC(CC(O)(C4)C2)C3)c1C	ABCB6 inh 2 2.0
Cc1cccc(NC(=O)c2cc(NC(=O)C3CCCCC3C(=O)O)ccc2Cl)n1 (centres undefined)	none
CN(CC(=O)Nc1cc(Cl)ccc1C#N)C1CCS(=O)(=O)C1 (centres undefined)	none (no result: TLR4-MyD88 BLA)
Cc1ccc(S(=O)(=O)NC(=O)COc2ccccc2C)c(C)c1	none (no result: TLR4-MyD88 BLA)
CCN(CC(=O)NCc1ccc(F)cc1)CC(=O)Nc1ccccc1-c1ccccc1	Myeloid diff MLP active
COc1ccc(NC(=O)CCS(=O)(=O)c2ccc(Cl)cc2)cc1	Myeloid diff MLP active (no result: TLR4-MyD88 BLA)
CCN1/C(=C/c2cc[n+](C)cc2)C=Cc2cc(C)ccc21	Myeloid diff MLP active
Cc1nc2ccccc2n1CC(O)Cn1c2ccccc2c2ccccc21 (centres undefined)	Myeloid diff MLP active
CN1CCCN(S(=O)(=O)c2ccccc2)c2nc3ccccc3nc21	Myeloid diff MLP active (no result: TLR4-MyD88 BLA)
O=C(O)CCCN1C(=O)/C(=C/c2ccc(-c3nc4ccccc4s3)o2)SC1=S	ABCB6 inh 2 63 (no result: Myeloid diff MLP)
O=C(C1CCC(=O)N(C2CCCC2)C1)N1CCN(Cc2cccc(F)c2)CC1 (centres undefined)	Myeloid diff MLP active (no result: TLR4-MyD88 BLA)
COc1ccc(-c2nc(CS(=O)CC(=O)NC3CCCC(C)C3C)c(C)o2)cc1OC (centres undefined)	Myeloid diff MLP active (no result: TLR4-MyD88 BLA)
CCN(Cc1cc2ccccc2[nH]c1=O)C(=O)C1CCCCC1	none
CCCNC(=O)Cn1c(=O)/c(=C\c2ccc(-c3cccc([N+](=O)[O-])c3)o2)s/c1=C\C(=O)C(C)(C)C	Myeloid diff MLP active
COc1ccc(CNCCNC(=O)c2nonc2N)cc1OC	Myeloid diff MLP active
CCCC(=O)N1CCC1(C)C(=O)NS(=O)(=O)c1ccc(F)cc1F (centres undefined)	none (no result: TLR9-MyD88 inh, TLR4-MyD88 BLA)
CC1CN(c2nc3ccccc3nc2SCC(=O)Nc2cccc(C(F)(F)F)c2)CC(C)O1 (centres undefined)	Myeloid diff MLP active (no result: TLR4-MyD88 BLA)
COc1cc(N2CCCC2)c(OC)cc1/C=C(/C#N)c1cccc(F)c1	Myeloid diff MLP active
O=S(=O)(N=C1C=CC(=NS(=O)(=O)c2ccccc2)c2ccccc21)c1ccccc1	Myeloid diff MLP active (no result: TLR4-MyD88 BLA)
CC(=O)Nc1ccc2c3c(cccc13)C(=O)N(c1ccccc1)C2=O	none
O=S1(=O)N=C(N(CCO)/N=C/c2ccc(Cl)cc2)c2ccccc21	none (no result: TLR4-MyD88 BLA)
Cc1ccc(S(=O)(=O)N2CCCc3cc(NC(=O)c4c(F)cccc4F)ccc32)cc1	Myeloid diff MLP active (no result: TLR4-MyD88 BLA)
Cc1ccc(S(=O)(=O)NC2CCC(C(=O)O)CC2)cc1 (centres undefined)	Myeloid diff MLP active
CCn1nc([N+](=O)[O-])c(C(C#N)c2nc3cc(C(F)(F)F)ccc3s2)c(Cl)c1=O (centres undefined)	Myeloid diff MLP active
CC(=O)/C(=N\Nc1ccccc1)Sc1cccc2cccnc12	none
Cc1[nH]c2ccccc2c1/C=N/Nc1nc(Nc2ccccc2)nc(N2CCOCC2)n1	Myeloid diff MLP active
O=C(NCc1ccccc1Cl)c1ccc2nc([C@@H]3O[C@H](CO)[C@H](O)[C@H](O)[C@H]3O)[nH]c2c1	none (no result: TLR9-MyD88 inh, TLR4-MyD88 BLA)
NC(=O)N/N=C/c1ccc(-c2ccc([N+](=O)[O-])cc2)o1	none (no result: TLR4-MyD88 BLA)
OCC(O)CN1CCN(c2ccccc2)CC1 (centres undefined)	Myeloid diff MLP active
Cc1snc(SCc2cccc(Cl)c2)c1C#N	none (no result: TLR4-MyD88 BLA)
O=C1CC(c2ccc(O)cc2)Oc2cc(O)cc(O)c21 (centres undefined)	none
COCCN(C(=O)CSc1nc(N)cc(=O)[nH]1)c1c(N)n(Cc2ccccc2)c(=O)[nH]c1=O	none (no result: TLR4-MyD88 BLA)
CCOc1ccc(S(=O)(=O)N2CCOCC2)c2ccccc12	none (no result: TLR4-MyD88 BLA)
Nc1nc2ccccc2nc1N1CCCC1	none
CC(C)(CN1CCN(c2ccccc2)CC1)NS(=O)(=O)c1ccccc1	none (no result: TLR4-MyD88 BLA)
CCc1c(C)nc2ncnn2c1Nc1ccc(C)cc1	none (no result: TLR4-MyD88 BLA)
N#CCSc1ccccc1NC(=O)COC(=O)Cc1c[nH]c2ccccc12	Myeloid diff MLP active (no result: TLR4-MyD88 BLA)
COc1ccc(Cc2c(-c3cccc(Cl)c3)nc3ccc(Cl)cn23)c(C)c1	none (no result: TLR9-MyD88 inh, TLR4-MyD88 BLA)
COc1cc(CNc2ccc(N3CCCC3)cc2)cc(Cl)c1OC	Myeloid diff MLP active
CC(C)(C)c1ccc(C(=O)NNC(=S)NC(=O)c2cccnc2)cc1	none (no result: TLR4-MyD88 BLA)
COc1ccccc1OCCOCCOc1ccc(C)cc1Br	Myeloid diff MLP active
CN(C)CCOC(c1ccccc1)c1ccccc1 (tested in a mixture with another compound)	Myeloid diff MLP active
